{"source": "PubChem BioAssay AID434931", "about": "(National Center for Advancing Translational Sciences (NCATS), 2010)", "note": "Records with an inconclusive call do not appear. Active and inactive are the calls of the source. Calls follow the shape of the dose curve; as a rule, active = well fitted inhibition curve with a large enough effect; inconclusive = small, poorly fitted or top-dose-only effect, or another doubt; inactive = no such curve, though single readings can be large or run the other way."}
{"target": "Neuropeptide S receptor (Homo sapiens) (UniProt Q6W5P4)", "sequence (Q6W5P4 whole entry, looked up)": "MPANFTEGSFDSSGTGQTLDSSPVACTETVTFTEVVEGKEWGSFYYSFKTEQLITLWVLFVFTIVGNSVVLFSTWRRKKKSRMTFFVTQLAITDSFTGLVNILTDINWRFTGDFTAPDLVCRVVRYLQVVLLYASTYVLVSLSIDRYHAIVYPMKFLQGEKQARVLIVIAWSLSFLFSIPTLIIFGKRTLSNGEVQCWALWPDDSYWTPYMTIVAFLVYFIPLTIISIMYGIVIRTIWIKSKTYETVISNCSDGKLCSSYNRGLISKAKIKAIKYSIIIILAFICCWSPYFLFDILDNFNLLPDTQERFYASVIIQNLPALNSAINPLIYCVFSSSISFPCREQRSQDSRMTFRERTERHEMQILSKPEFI", "assay": "Confirmation Concentration-Response Assay for Antagonists of the Neuropeptide S Receptor: Robust Characterization of Calcium Signal Transduction", "settings": "CHO-NPSR cells, NPS-induced calcium fluorescence (FDSS)", "source_text": "NIH Chemical Genomics Center [NCGC] NIH Molecular Libraries Probe Production centers Network [MLPCN] MLPCN Grant: X01-DA026210-01 Assay Submitter (PI): Heilig, Markus Alexander NCGC Assay Overview: Neuropeptide S receptor (NPSR), previously known as GPR154, is a recently de-orphanized G protein coupled receptor. Its endogenous ligand is the 20 amino acids peptide Neuropeptide S (NPS). […] NPS and its receptor are found in various tissues. Specifically they are highly expressed in brain areas that have been implicated in modulation of arousal, stress and anxiety. Central administration of NPS in mice produces an unusual profile of activity by inducing wakefulness and arousal, while at the same time suppressing anxiety. Therefore, NPSR may represent a novel drug target for the treatment of sleep and anxiety disorders. To identify NPSR antagonists, we developed a cell-based assay with transfected NPS receptor. NPS can stimulate the production of cAMP as well as release intracellular calcium in Chinese hamster ovary cells stably expressing NPS receptor. This change in intracellular calcium can be detected using a calcium indicator dye on a calcium imaging plate reader system (FDSS). This particular assay uses a high density of sampling across concentration-response space to establish more confidence estimates of potency.\nNCGC Assay Protocol Summary: A Chinese hamster ovary (CHO) cell line stably expressing the NPS receptor (CHO-NPSR) was obtained from Dr. Heilig lab at NIAAA and maintained in F-12 Kaighn's media (Invitrogen, Carlsbad, CA, 21127) supplemented with 10 % FBS, 100 units/ml penicillin, 100 ug/ml streptomycin and 250 ug/ml geneticin at 37C, 5% CO2 in a humidified atmosphere. Before the assay, aliquots of cells were frozen and stored at -135C. The assay was performed on a FDSS-7000 kinetic plate reader in 1536-well format. For both agonist (1-220s) and antagonist (221-400s) phases, the maximums of kinetic fluorescence responses were converted separately into text files using the instrument's software data export utility. Data for agonist response were normalized to the controls for basal activity (DMSO only) and 100% activation (NPS). […] AC50 values were determined from concentration-response data modeled with the standard Hill equation. NPS 1536-well FDSS assay protocol: (1) Frozen CHO-NPSR cells were thaw, washed once with fresh media and resuspended in F-12 Kaighn's media supplemented with 10 % FBS, 100 units/ml penicillin and 100 ug/ml streptomycin. Cells were plated at 3 ul/well (1200 cells) to black, clear-bottom, tissue-culture treated 1536-well plates, and then cultured at 37C, 5 % CO2 for 16 to 30 hours. (2) Add 3 ul of calcium dye (from High Performance PBX Calcium Assay Kit, BD Biosciences). The calcium dye was prepared according to the manufactory's instruction. (3) Incubation at 37C, 5 % CO2 for 60 to 120 min. (4) Load plates to FDSS-7000. The following steps were performed on FDSS-7000. (5) Record fluorescent background (Ex 480 nm, Em 520-560 nm) for 10 s. (6) Add 23 nl/well of compound in DMSO solution. The final titration for each compound was between 0.6 nM and 46 uM. Record agonist response for 210 s. (7) Add 2 ul of stimulation reagent (1X HBSS buffer, 0.1% BSA, 60 nM NPS). Record antagonist response for 140 s. Keywords: MLSMR, MLPCN, NIH Roadmap, qHTS, NCGC, NPS, Neuropeptide S Antagonists"}
{"molecule": "C[n+]1cc(P(=S)(c2ccccc2)c2ccccc2)n2ccccc21", "Potency": "2.52 µM (active)"}
{"molecule": "S=P(c1ccccc1)(c1ccccc1)c1cnc2ccccn12", "Potency": "4 µM (active)"}
{"molecule": "Cc1c(P(=S)(c2ccccc2)c2ccccc2)[n+]2ccccc2n1CCCCc1ccccc1", "Potency": "0.0011 µM (active)"}
{"molecule": "Cc1c(P(=S)(c2ccccc2)c2ccccc2)[n+]2ccccc2n1CCc1ccccc1", "Potency": "0.0712 µM (active)"}
{"molecule": "Cc1c(P(=S)(c2ccccc2)c2ccccc2)[n+]2ccccc2n1Cc1ccccc1", "Potency": "0.0318 µM (active)"}
{"molecule": "Cc1c(P(=S)(c2ccccc2)c2ccccc2)[n+]2ccccc2n1C/C=C/c1ccccc1", "Potency": "0.000938 µM (active)"}
{"molecule": "Cc1c(P(=S)(c2ccccc2)c2ccccc2)[n+]2ccccc2n1C", "Potency": "0.0504 µM (active)"}
{"molecule": "Cc1nc2ccccn2c1P(=S)(c1ccccc1)c1ccccc1", "Potency": "1 µM (active)"}
{"molecule": "Cc1c(P(=S)(c2ccccc2)c2ccccc2)[n+]2ccccc2n1CCCc1ccccc1", "Potency": "0.002 µM (active)"}
{"molecule": "Cc1c(P(=S)(c2ccccc2)c2ccccc2)[n+]2ccccc2n1CCCCCc1ccccc1", "Potency": "0.0127 µM (active)"}
{"molecule": "Cc1c(P(=S)(c2ccccc2)c2ccccc2)c2ccccc2n1C", "Potency": "2.83 µM (active)"}
